Potency, activity, negative = inhibition and redox activity (% of DA3003) data for 18 compounds are collected here from PubChem BioAssay (NCATS).

Where “and” joins values, the source holds several entries; their conditions need not be identical. Equal values may be shown once. Records with an inconclusive call do not appear. The source holds several records for some structures; these can differ, active in one and inactive in another. Calls of active or inactive are those of the source. The call rests on the fitted dose curve; in most records, active means well fitted curve in the direction sought with a large enough effect; inconclusive means small, poorly fitted or top-dose-only effect, or another doubt; inactive means no such curve, though single readings can be large; an effect the other way counts as inactive or inconclusive.

Experiment [1] deals with Glutathione peroxidase 1 (Homo sapiens) (UniProt P07203). The experiment in a line: Primary qHTS Assay for Inhibitors of Recombinant Selenoprotein Glutathione Peroxidase 1 (GPX1) (AID 1845191). Further: nearly all actives have a fitted effect of over 65% in size. On activity, negative = inhibition: on the % scale 0 is the no-effect control and ±100 the full control effect. An outline of the steps: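 GR-coupled readout: NADPH consumption tracked by fluorescence, ex 340/em 450 nm, at t=0 and after 15 min at RT. Final mix 10 nM GPX1, 1 mM GSH, 0.5 mM CHP, 0.5 mM NADPH, 100 nM GR, 0.01% BSA, following 30 min enzyme–compound preincubation.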

In experiment [2] the target is Phospholipid hydroperoxide glutathione peroxidase GPX4 (Homo sapiens) (UniProt P36969). The experiment in a line: Primary qHTS Assay for Inhibitors of Recombinant Selenoprotein Glutathione Peroxidase 4 (GPX4) (AID 1845192). Further: nearly all actives have a fitted effect of over 65% in size. Further: potency means the concentration at half of the fitted maximal effect. An outline of the steps: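 Steps: GPX4 plus compound, 30 min RT; add GR/GSH/NADPH master mix; start with cumene hydroperoxide; read 340/450 nm fluorescence at 0 and 15 min. Finals were 200 nM GPX4, 1 mM GSH, 0.5 mM CHP, 0.5 mM NADPH, 100 nM GR.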
For orientation: Quantitative high-throughput screening tests each substance at several concentrations.

For experiment [3], the target named is Luciferin 4-monooxygenase (Photinus pyralis) (UniProt P08659). The experiment in a line: Primary firefly luciferase (FLuc) qHTS assay for identification of artifact compounds. (AID 1845220). Further: nearly all actives have a fitted effect of over 60% in size. An outline of the steps: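 D-luciferin and ATP (10 uM each, final) in Tris acetate buffer pH 7.6 were incubated with compounds for 15 min at room temperature. The reaction was started with 10 nM Photinus pyralis luciferase and luminescence read after 5 min. Percent inhibition was fitted to a 4-parameter Hill equation.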

Experiment [4] can be described thus: Primary redox qHTS assay for identification of artifact compounds. (AID 1845223).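 Further: 0% = DMSO and 100% = reference compound.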 An outline of the steps: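 Redox-cycling detection via DTT (250 uM final) oxidation coupled to Amplex Red (25 uM)/HRP (250 mU/mL) in HBSS. 15 min preincubation plus 30 min after DTT, room temperature. Ex/Em 525/598 nm; 4-parameter Hill fit against DMSO and 10 uM DA3003.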
Experiment [5] in a line: Primary fluorescence-based thiol-reactive (MSTI) qHTS assay for identification of artifact compounds. (AID 1845221). Further: nearly all actives have a fitted effect of over 65% in size. Further: potency means the concentration at half of the fitted maximal effect. An outline of the steps: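 Thiol-reactive compounds detected by quenching of 4 uM MSTI fluorescence (525/598 nm) after 1 h room-temperature dark incubation in PBS pH 7.4, 2% DMSO. qHTS titration; percent inhibition Hill-fitted against Acetyl-MSTI/MSTI controls.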

Experiment [6] deals with Nanoluciferase (engineered Oplophorus gracilirostris luciferase). In words: Primary Nanoluciferase (NLuc) qHTS assay for identification of artifact compounds. (AID 1845222).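 Further: series mostly up to about 54 µM; 0% = DMSO and -100% = no enzyme.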 An outline of the steps:
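Diluted conditioned medium from NLuc-expressing S16 cells treated with compounds for 15 min at room temperature, then Nano-Glo substrate added; luminescence read after 5 min. Percent inhibition versus no-enzyme and DMSO controls fitted to 4-parameter Hill equation.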

Phospholipid hydroperoxide glutathione peroxidase GPX4 (Homo sapiens), sequence (P36969 whole entry, looked up): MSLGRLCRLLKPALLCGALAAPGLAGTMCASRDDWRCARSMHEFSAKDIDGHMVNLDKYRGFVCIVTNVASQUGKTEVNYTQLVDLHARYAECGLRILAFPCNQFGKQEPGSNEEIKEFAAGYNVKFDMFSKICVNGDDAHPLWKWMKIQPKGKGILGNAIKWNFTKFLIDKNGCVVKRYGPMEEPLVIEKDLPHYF
Glutathione peroxidase 1 (Homo sapiens), sequence (P07203 whole entry, looked up): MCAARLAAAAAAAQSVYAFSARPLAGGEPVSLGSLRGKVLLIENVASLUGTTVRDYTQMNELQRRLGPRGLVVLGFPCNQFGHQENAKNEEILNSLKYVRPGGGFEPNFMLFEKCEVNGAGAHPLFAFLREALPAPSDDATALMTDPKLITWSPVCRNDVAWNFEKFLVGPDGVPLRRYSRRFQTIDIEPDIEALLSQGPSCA

In the case of `C=C1CCC2C(C)(C(=O)O)CC(O)CC2(C)C1CC/C(C)=C/C(=O)O` (configuration not stated), the Potency result in experiment [1], in experiment [2], in experiment [3] and in experiment [4] was “inactive” throughout.
Turning to `O=C(c1ccc(C#Cc2cccc(F)c2)cn1)N1CC2CC2C1` (configuration not stated), the Potency result in experiment [1], in experiment [2], in experiment [5], in experiment [6] and in experiment [4] was “inactive” each time.
Take `c1ccc(C(OC2CCN(CCCc3nn[nH]n3)CC2)c2ccccc2)cc1`: the Potency result in experiment [1], in experiment [2], in experiment [5] and in experiment [4] was “inactive” each time.
Consider `COC1CC(=O)CCC(C)OC(=O)CC1O` (configuration not stated), for which the Potency entry in experiment [1], in experiment [2], in experiment [5] and in experiment [4] was “inactive” throughout.
Consider `O=C(/C=C/c1ccc(O)cc1)OCC1=CC2OC(=O)C3=CO[C@@H](O[C@@H]4O[C@H](CO)[C@@H](O)[C@H](O)[C@H]4O)[C@H]1[C@@H]32` (some centres not stated), for which the Potency entry in experiment [1], in experiment [2], in experiment [5], in experiment [6] and in experiment [4] was “inactive” each time.
Turning to `C/C=C(\C)C(=O)O[C@H]1[C@H](O)[C@]2(COC(C)=O)[C@H](O)C[C@]3(C)C(=CCC4[C@@]5(C)CC[C@H](O[C@@H]6O[C@H](C(=O)O)[C@@H](O[C@@H]7O[C@H](CO)[C@@H](O)[C@H](O)[C@H]7O)[C@H](O)[C@H]6O[C@@H]6O[C@H](CO)[C@@H](O)[C@H](O)[C@H]6O)[C@](C)(CO)C5CC[C@]43C)[C@@H]2CC1(C)C` (some centres not stated), the Potency entry in experiment [1] and in experiment [2] was “inactive” throughout. In experiment [6], the activity, negative = inhibition is 4.32% [at 11.6 µM] (inactive). Moreover, the redox activity (% of DA3003) in experiment [4] was 2.47% [at 11.5 µM] (inactive).
As for `CNC(=O)O[C@H]1COc2ccc(N3CCN(C4COC4)CC3)cc2[C@@H]1NC(=O)c1ccc(F)cc1`, the Potency entry in experiment [1], in experiment [2], in experiment [5], in experiment [6] and in experiment [4] was “inactive” in each case.
In the case of `CC(=O)OC[C@]12[C@H](OC(C)=O)C(=O)[C@@H]3[C@@H](OC(C)=O)[C@@]14O[C@@]3(C)COC(=O)c1cccnc1[C@@H](C)[C@H](C)C(=O)O[C@@H]([C@H](OC(C)=O)[C@@H]2OC(C)=O)[C@]4(C)O`, the Potency result in experiment [1], in experiment [2], in experiment [5], in experiment [6] and in experiment [4] was “inactive” in each case.
On to `COc1ccc(C[C@H](N)C(=O)N[C@H]2[C@@H](O)[C@H](n3cnc4c(N(C)C)ncnc43)O[C@@H]2CO)cc1`, for which the Potency result in experiment [1], in experiment [2], in experiment [5] and in experiment [6] was “inactive” in each case.
Regarding `Cn1ccnc1CCOC(c1cc2nccc(C(=O)O)c2[nH]1)c1ccccc1Cl` (configuration not stated), the Potency result in experiment [1], in experiment [2], in experiment [5] and in experiment [4] was “inactive” each time.
On to `Cc1c(-c2ccnn2C)cc(C(=O)NCc2ccc(S(C)(=O)=O)cn2)c(=O)n1-c1cccc(C(F)(F)F)c1`, for which the Potency result in experiment [1], in experiment [5] and in experiment [6] was “inactive” in each case. Also, in experiment [2], the Potency result is “inactive and 12.8 µM (active)”.
As for `COc1cc(C[C@H]2COC(=O)[C@@H]2Cc2ccc(O)c(OC)c2)ccc1O`, the Potency result in experiment [1], in experiment [2], in experiment [6] and in experiment [4] was “inactive” in each case. Also, the Potency in experiment [5] was 14.7 µM (active).
As for `Cc1nnc(C(C)C)n1C1CC2CCC(C1)N2CC[C@H](NC(=O)C1CCC(F)(F)CC1)c1ccccc1` (some centres not stated), the Potency result in experiment [1], in experiment [2] and in experiment [5] was “inactive” throughout.
For `CC1(C)CCCC2(C)C3=C(C(=O)OC3O)C(O)CC12` (configuration not stated), the Potency result in experiment [1], in experiment [2], in experiment [5], in experiment [6] and in experiment [4] was “inactive” each time.
For `O=C1NC(=Nc2ccccc2F)S/C1=C\c1ccc(C(=O)O)cc1`, the Potency entry in experiment [1], in experiment [2], in experiment [5], in experiment [6] and in experiment [4] was “inactive” in each case.
On to `O=C(O)c1ccc(CCCc2ccc(OCCc3ccc(F)cc3)cc2)o1`, for which the Potency entry in experiment [1], in experiment [5] and in experiment [6] was “inactive” in each case. For the same compound, the Potency in experiment [2] was 16.1 µM (active).
`NCCCC[C@H](NC(=O)[C@@H]1Cc2ccccc2CN1C(=O)CCC(=O)c1ccccc1)C(=O)NCC(c1ccccc1)c1ccccc1`: the Potency result in experiment [1], in experiment [2] and in experiment [5] was “inactive” throughout.
As for `COc1ccc(C(=O)O[C@H]2CC(C)=CC[C@@]3(C)[C@@H](OC(C)=O)C[C@@](O)(C(C)C)[C@H]23)cc1`, the Potency entry in experiment [1], in experiment [2], in experiment [5] and in experiment [6] was “inactive” each time.
